Results with a measured potency or affinity are listed apart. The source made the active and inactive calls. The rule behind the calls is not given here.

A short description of this assay: HIV-1 Env-mediated cell fusion inhibitors, dose response, CCR5-tropic Env (AID 2279). The following applies: CCR5-tropic HIV-1 Env, reporter read-out; series mostly up to 50 µM; inhibition: at the top concentration.
Regarding `COc1ccc(/C=C2/SC(=S)N(CC(=O)O)C2=O)cc1OCc1ccc(Cl)cc1`, the inhibition (in general, the change of the read-out against control, counted positive when it falls) is 1.03% (inactive).
`COc1ccc(C(=O)Nc2ccccc2C(=O)O)cc1NC(=O)C(c1ccccc1)c1ccccc1`: the “inhibition” value was 32.5% (inactive).
The same measure for `CC1=C(C(=O)OC(C)C)C(c2ccc(Cl)cc2)n2c(s/c(=C\c3ccc(OCC(=O)O)cc3)c2=O)=N1` (centres undefined): 23.1% (inactive).
Take `CCOc1cc(/C=N/N=C2/NC(=O)C(CC(=O)O)S2)ccc1OCc1ccc(Cl)cc1` (centres undefined): the “inhibition” value was 10.5% (inactive).
`O=C(O)COc1ccc(/C=N/NC(=O)c2ccc(-c3csc(Nc4ccc(Cl)cc4)n3)cc2)cc1`: the “inhibition” value is 7.13% (inactive).
As for `CC(C)CS(=O)(=O)C1=NN2C(=N)/C(=C\c3ccc(OC(=O)c4ccco4)cc3)C(=O)N=C2S1`, the “inhibition” value was 20.7% (inactive).
Take `O=C(O)CSc1cc(C(=O)c2cc(F)ccc2O)cn2c(=O)c3c(-c4ccccc4)csc3nc12`: the “inhibition” value is 24.1% (inactive).
Take `CC(C)(C)c1ccc(S(=O)(=O)/N=C2\C=C(NS(=O)(=O)c3ccccc3)C(=O)c3ccccc32)cc1`: the “inhibition” value was 13.5% (inactive).
`CCc1nnc(NS(=O)(=O)c2ccc(N/C=C(\C=O)c3nc4cc(Cl)ccc4o3)cc2)s1`: the “inhibition” value was -1.49% (inactive).
Turning to `Cc1cccc(C)c1-n1cccc1/C=C1\SC(=S)N(c2cccc(C(=O)O)c2)C1=O`, the “inhibition” value is 17.3% (inactive).
The same measure for `COc1ccccc1OCCOc1ccc(/C=C2\C(=N)N3N=C(S(C)(=O)=O)SC3=NC2=O)cc1`: 8.49% (inactive); for `O=C(NN1C(=O)/C(=C/c2ccc(O)c([N+](=O)[O-])c2)SC1=S)c1ccccc1Cl`: -9.47% (inactive).
For `COc1ccc2c(c1)cc(C(=O)N/N=C/c1c(O)c(C(=O)O)cc3ccccc13)n2C`, the “inhibition” value is 4.15% (inactive).
Take `COc1ccc(C(=O)Nc2ccc(/C(C)=N/NC(=O)c3ccncc3)cc2)cc1`: the “inhibition” value is 2.59% (inactive).
The same measure for `O=C(O)CCN1C(=O)/C(=C\c2cccc(Oc3ccccc3)c2)SC1=S`: -2.4% (inactive).
Consider `O=C1NN(c2ccc(Cl)cc2)C(=O)/C1=C\c1ccc(-c2cccc(C(=O)O)c2)o1`, for which the “inhibition” value was 19.7% (inactive).
In the case of `O=C(O)c1cccc(N/N=C/c2cc(Br)cc(Br)c2O)c1`, the “inhibition” value was 11.8% [at 25 µM] (inactive).
Take `CCOc1cc(/C=C2/C(=N)N3C(=NC2=O)SN=C3S(=O)(=O)C(C)C)ccc1OC(=O)c1ccco1`: the “inhibition” value is -12.2% (inactive).
On to `N#Cc1c(-c2ccccc2)nc(SCc2ccc(Cl)cc2)[nH]c1=O`, for which the “inhibition” value is 7.41% (inactive).
As to `COc1ccc(O)c(C(=O)c2cc(SCC(=O)O)c3nc4sc5c(c4c(=O)n3c2)CCCC5)c1`, the “inhibition” value was 36% (inactive).
Consider `CCOc1cc(Br)cc(C(c2c(C(=O)O)[nH]c3ccccc23)c2c(C(=O)O)[nH]c3ccccc23)c1O`, for which the “inhibition” value is -22.4% (inactive).
The same measure for `COc1ccc(-c2coc3c(C)c4oc(=O)c(CCC(=O)O)c(C)c4cc23)cc1`: -8.28% [at 25 µM] (inactive).
For `O=C1/C(=C2\C(=O)N(Cc3ccc(F)cc3)c3ccccc32)SC(=S)N1CCS(=O)(=O)O`, the “inhibition” value is -4.42% (inactive).
Consider `CCc1ccc(/C=C2\SC(=S)N(CCCC(=O)Nc3ccccc3C(=O)O)C2=O)cc1`, for which the “inhibition” value was 16.9% (inactive).
As to `CCOC(=O)C1=C(C)N=c2s/c(=C/c3ccc(OCC(=O)O)cc3)c(=O)n2C1c1ccc(SC)cc1` (centres undefined), the “inhibition” value is 17.9% (inactive).
Consider `O=C(O)c1[nH]c2ccccc2c1C(c1cc(Br)ccc1O)c1c(C(=O)O)[nH]c2ccccc12`, for which the “inhibition” value is -15.4% (inactive).
Take `COc1cccc(C2C3=C(N=c4s/c(=C\c5ccc(OCC(=O)O)cc5)c(=O)n42)c2ccccc2CC3)c1` (centres undefined): the “inhibition” value is 29.7% (inactive).
The same measure for `O=C(O)COc1ccccc1/C=N/Nc1ccc(S(=O)(=O)Nc2ccc(Cl)cc2)cc1[N+](=O)[O-]`: -4.47% (inactive); for `O=c1/c(=C\c2cc([N+](=O)[O-])cc([N+](=O)[O-])c2O)sc2nc3ccccc3n12`: -6.52% (inactive); for `O=C(O)COc1ccccc1/C=N/NC(=O)CSc1nnc(SCc2cccc3ccccc23)s1`: -0.33% (inactive).
For the compound `O=C(O)c1ccc(-c2ccc(/C=c3/sc4nc5ccccc5n4c3=O)o2)cc1Cl`, the “inhibition” value is 8.02% (inactive).
The same measure for `COc1cc(NS(=O)(=O)c2ccc(NC(=S)NC(=O)c3sc4ccccc4c3Cl)cc2)nc(OC)n1`: 17.8% (inactive).
Consider `O=C1NN(c2ccc(F)c(Cl)c2)C(=O)/C1=C\c1cccc(OC(=O)c2cccs2)c1`, for which the “inhibition” value was 27.9% (inactive).
As for `CCOC(=O)c1sc(N2C(=O)C(O)=C(C(=O)c3ccco3)C2c2ccc([N+](=O)[O-])cc2)nc1C` (centres undefined), the “inhibition” value was 35.6% (inactive).

The values are drawn from PubChem BioAssay AID2279 (Southern Research Specialized Biocontainment Screening …, 2010).
